Assay outcomes (PubChem BioAssay)
Rows were chosen to be rich in hits. Some 11% of all compounds tested hit in one or more screens of this group.
hNpr1 antagonist: blocks ANP-stimulated signaling of human Npr1 receptor. P16066. actives 1.6% (n = 76,000). HEK293 hNpr1 GloSensor cGMP, ANP-stimulated luminescence. Potency, µM (series often up to 46.3 µM), usual class: inhibitors; calls by dose curve; note: nearly all actives have a fitted effect of over 60% in size
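HEK293 cells stably expressing human Npr1 and cGMP GloSensor pGS-40F, loaded 2 h with 2% GloSensor reagent, given compound 30 min at room temperature. Luminescence read before and 20 min after 0.1 nM hNppA.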
FLuc inh-1: Photinus pyralis luciferase inhibition. purified P. pyralis luciferase, luminescence, biochemical. AID 1347043. P08659. Potency, µM (top dose mostly 115 µM), most hits filed as inhibitors. actives 2.5% (n = 76,000); note: nearly all actives have a fitted effect of over 65% in size
Target sequence (P08659 whole entry, looked up): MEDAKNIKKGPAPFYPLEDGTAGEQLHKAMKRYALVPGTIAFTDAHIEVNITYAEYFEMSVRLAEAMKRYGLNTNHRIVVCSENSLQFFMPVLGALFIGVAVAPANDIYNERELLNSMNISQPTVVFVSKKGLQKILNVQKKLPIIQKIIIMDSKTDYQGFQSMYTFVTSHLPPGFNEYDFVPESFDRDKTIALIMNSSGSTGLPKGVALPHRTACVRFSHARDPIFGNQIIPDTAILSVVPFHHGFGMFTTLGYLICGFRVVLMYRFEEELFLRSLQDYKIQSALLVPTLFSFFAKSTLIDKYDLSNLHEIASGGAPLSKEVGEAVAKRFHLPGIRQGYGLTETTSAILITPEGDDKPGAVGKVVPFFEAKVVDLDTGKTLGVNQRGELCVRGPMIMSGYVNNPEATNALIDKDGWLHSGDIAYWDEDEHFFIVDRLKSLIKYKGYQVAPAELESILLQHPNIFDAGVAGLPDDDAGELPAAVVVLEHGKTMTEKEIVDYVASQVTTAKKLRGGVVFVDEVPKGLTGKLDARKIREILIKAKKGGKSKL
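Luminescence read by CCD imaging after purified firefly luciferase (10nM final) was added to substrate buffer holding 10uM D-luciferin and 10uM ATP, pH 7.5, pre-dosed with compound.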
3T3 cytotox: cytotoxic compounds in NIH 3T3 cells; NIH 3T3 viability, CellTiter-Glo ATP luminescence, 48-72 h; actives 4.3% (n = 94,000); Potency, µM (doses to about 96.7 µM), hits mostly inhibitors; note: nearly all actives have a fitted effect of over 55% in size
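Luminescent ATP readout (CellTiter-Glo, 10 min RT) after 48 or 72 hr compound exposure of NIH 3T3 cells seeded at 400 cells/well in 1536-well format; quantitative HTS.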
HEK cytotox: cytotoxic compounds in HEK 293 cells | HEK 293 viability, ATP luminescence (CellTiter-Glo), 48-72 h | Potency, µM (highest dose often 115 µM), hits mostly inhibitors | actives 6.6% (n = 94,000) | AID 1345083; note: nearly all actives have a fitted effect of over 60% in size
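Viability of HEK 293 cells, plated at 250 cells/well, was judged by cellular ATP after compound treatment for 48 or 72 hr. Luminescence was imaged 10 min after CellTiter-Glo addition at room temperature.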
FLuc SDR no ATP: stabilizes firefly luciferase without ATP; shares compounds with FLuc inh-1; Purified FLuc-C-HiBiT, Nano-Glo HiBiT luminescence, no ATP; Potency, µM (titrated, usually from 32.7 µM), hits mostly activators; actives 7.8% (n = 1,300); AID 1963318; note: nearly all actives have a fitted effect of over 55% in size
FLuc SDR ATP: binders stabilizing firefly luciferase, plus ATP; shares compounds with FLuc inh-1; purified FLuc-C-HiBiT + ATP, HiBiT complementation luminescence; Potency, µM (series often up to 32.7 µM), hits mostly activators; actives 8.7% (n = 1,300);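 note: signal reports ligand binding via conformational change of the enzyme rather than luciferase catalysis; nearly all actives have a fitted effect of over 55% in size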
FLuc inh-2: inhibitors of firefly luciferase enzymatic activity; shares compounds with FLuc inh-1; purified FLuc-C-HiBiT enzyme, luciferin luminescence; Potency, µM (highest dose often 32.7 µM), usual class: inhibitors; actives 42% (n = 1,300); note: nearly all actives have a fitted effect of over 70% in size
Numbers stand for hits. Unless noted, calls come from the whole dose curve; as a rule, active = well fitted curve in the direction sought with a large enough effect; inconclusive = small, poorly fitted or top-dose-only effect, or another doubt; inactive = no such curve, though single readings can be large; an effect the other way counts as inactive or inconclusive.

What do the screens show for `COc1ccc(C(=O)N2CCN(c3cc(-c4cccs4)[nH]n3)CC2)c(OC)c1`?
hNpr1 antagonist: inconclusive; FLuc inh-1: inactive; 3T3 cytotox: inconclusive; HEK cytotox: inconclusive

What do the screens show for `O=C1c2cnc(-c3cccc(CO)c3)nc2OCCN1c1cccc(C(F)(F)F)c1`?
hNpr1 antagonist: inconclusive; FLuc inh-1: 11.2µM; 3T3 cytotox: 17.8µM; HEK cytotox: inconclusive; FLuc SDR no ATP: inactive; FLuc SDR ATP: inactive; FLuc inh-2: inconclusive

How did O=C(NC1CCCCC1)N1Cc2[nH]cnc2C[C@H]1c1nc(-c2ccc3c(c2)OCO3)no1 do in these assays?
hNpr1 antagonist: inactive; FLuc inh-1: inactive; 3T3 cytotox: inconclusive; HEK cytotox: inactive

What do the screens show for `COc1ccc(C(=O)NC[C@H]2Cn3c(-c4ccc(F)cc4)cnc3CO2)cc1`?
hNpr1 antagonist: inconclusive; FLuc inh-1: inactive; 3T3 cytotox: inconclusive; HEK cytotox: inconclusive

Results for COc1ccc(C(=O)NCCn2ccn3nc(-c4ccc(C)cc4C)cc3c2=O)c(C)c1 ?
hNpr1 antagonist: inconclusive; FLuc inh-1: 3.5µM; 3T3 cytotox: inconclusive; HEK cytotox: inconclusive; FLuc SDR no ATP: inactive; FLuc SDR ATP: inactive; FLuc inh-2: 5µM

How did O=C(C1CCN([S+](=O)([O-])c2ccccc2)CC1)N1CCC(N2CCCC2=O)CC1 do in these assays?
3T3 cytotox: inactive; HEK cytotox: inactive

How did O=C(Nc1nc2ccccc2s1)c1ccc2c(c1)OCCN(CCC(F)(F)F)C2 do in these assays?
hNpr1 antagonist: inconclusive; FLuc inh-1: 13µM; 3T3 cytotox: inconclusive; HEK cytotox: 20µM; FLuc SDR no ATP: inactive; FLuc SDR ATP: inactive; FLuc inh-2: inconclusive

How did CCc1ccc(NC(=O)N2CCC(OC3CCN(S(C)(=O)=O)CC3)CC2)cc1 do in these assays?
hNpr1 antagonist: inactive; FLuc inh-1: inactive; 3T3 cytotox: inactive; HEK cytotox: inactive

What do the screens show for `Cc1cccc(C(=O)N2CCC[C@H]2c2nc(-c3ccccc3Cl)no2)c1`?
hNpr1 antagonist: inactive; FLuc inh-1: inconclusive; 3T3 cytotox: inconclusive; HEK cytotox: inconclusive

How did Cc1cc(NC(=O)C(C)(C)Oc2nn(CC3CC3)c3ccc(CN4CCCC4)cc23)n(C)n1 do in these assays?
hNpr1 antagonist: inactive; FLuc inh-1: inactive; 3T3 cytotox: inconclusive; HEK cytotox: inconclusive

How did COc1ccc(C(=O)N2CCCC(c3nc(-c4ccccc4)no3)CCNC(=O)CC2)c(OC)n1 (centres undefined) do in these assays?
hNpr1 antagonist: inconclusive; FLuc inh-1: 7.94µM; 3T3 cytotox: inactive; HEK cytotox: inactive; FLuc SDR no ATP: inactive; FLuc SDR ATP: inactive; FLuc inh-2: inconclusive

What do the screens show for `Cn1ccc2c(C(=O)NCCc3cnc[nH]3)nc(-c3ccc(N4CCOCC4)cc3)cc21`?
hNpr1 antagonist: inactive; FLuc inh-1: 1µM; 3T3 cytotox: inconclusive; HEK cytotox: inconclusive; FLuc SDR no ATP: inconclusive; FLuc SDR ATP: inconclusive; FLuc inh-2: 4.5µM

Results for COc1ccc(N2CCN(C(=O)c3noc(-c4ccc(C)cc4)n3)CC2)cc1 ?
hNpr1 antagonist: inactive; FLuc inh-1: 14.1µM; 3T3 cytotox: inconclusive; HEK cytotox: inconclusive; FLuc SDR no ATP: inactive; FLuc SDR ATP: inactive; FLuc inh-2: inconclusive

What do the screens show for `CCC(O)c1cc2n(n1)CCN(C(=O)CN1CCOc3ccccc3C1)C2` (centres undefined)?
hNpr1 antagonist: inactive; FLuc inh-1: inactive; 3T3 cytotox: inactive; HEK cytotox: inactive

How did Cc1nn(-c2ccccc2)c2c1C(C1CC1)N(C1CCCN([S+](=O)([O-])c3cccc(C(F)(F)F)c3)C1)C2=O (centres undefined) do in these assays?
3T3 cytotox: inactive; HEK cytotox: inactive

Results for CCOC(=O)C1CCN(C(=O)C2CCc3nnc(CNC(C)=O)n32)CC1 (centres undefined) ?
3T3 cytotox: inactive; HEK cytotox: inactive

Results for CCN(CC)C(=O)CCC1CCN(C(=O)c2ccccc2Cl)CC1 ?
3T3 cytotox: inconclusive; HEK cytotox: inactive

Results for O=C(NC1CCCCC1)N[C@H]1CO[C@H]2[C@@H]1OC[C@@H]2n1cc(-c2ccccn2)nn1 ?
hNpr1 antagonist: inactive; FLuc inh-1: inactive; 3T3 cytotox: inactive; HEK cytotox: inactive

What do the screens show for `COc1ccc(-c2noc(Nc3ccc(C)c(C)c3)n2)cc1`?
hNpr1 antagonist: inactive; FLuc inh-1: 8.91µM; 3T3 cytotox: inconclusive; HEK cytotox: 39.8µM; FLuc SDR no ATP: inactive; FLuc SDR ATP: inactive; FLuc inh-2: inconclusive

What do the screens show for `COCCCn1c(=O)c(C(=O)N2CCN([S+](=O)([O-])c3cccc(C(F)(F)F)c3)CC2)nc2cccnc21`?
3T3 cytotox: inactive; HEK cytotox: inactive

Results for c1c(-c2nc(C3CCOC3)no2)sc2c1CCCC2 (centres undefined) ?
hNpr1 antagonist: 8.91µM; FLuc inh-1: 0.631µM; 3T3 cytotox: inconclusive; HEK cytotox: inconclusive; FLuc SDR no ATP: inactive; FLuc SDR ATP: inconclusive; FLuc inh-2: 5.56µM

What do the screens show for `CCOc1ccc(-c2cc3c(=O)n(CCNC(=O)c4ccncc4)ccn3n2)cc1`?
hNpr1 antagonist: inactive; FLuc inh-1: 6.31µM; 3T3 cytotox: inactive; HEK cytotox: inconclusive; FLuc SDR no ATP: inconclusive; FLuc SDR ATP: inconclusive; FLuc inh-2: 3.51µM

What do the screens show for `c1ccc(Oc2cc3c(cn2)NCCN(CC2CCOCC2)C3)cc1`?
hNpr1 antagonist: inactive; FLuc inh-1: inactive; 3T3 cytotox: inactive; HEK cytotox: inconclusive

Results for CC(=O)N1CCNc2cc(-c3cccc(N4CCOCC4)c3)ncc2C1 ?
FLuc SDR no ATP: inactive; FLuc SDR ATP: inactive; FLuc inh-2: inconclusive

How did CC(C)N1CCN(C(=O)CN2C(=O)C(Oc3ccc(F)cc3)C23CCCCC3)CC1 (centres undefined) do in these assays?
3T3 cytotox: inactive; HEK cytotox: inactive

How did COc1cccc(CNC(=O)C2CN(C(C)C)C(=O)N2)c1 (centres undefined) do in these assays?
3T3 cytotox: inactive; HEK cytotox: inactive

How did CC(Cn1cccn1)Nc1ccc(-c2nc(-c3ccccc3F)no2)cn1 (centres undefined) do in these assays?
hNpr1 antagonist: inconclusive; FLuc inh-1: 3.5µM; 3T3 cytotox: inconclusive; HEK cytotox: 45µM; FLuc SDR no ATP: inactive; FLuc SDR ATP: inconclusive; FLuc inh-2: 9.9µM

How did COc1ccccc1-c1noc(-c2ccc(N3CCN(C)CC3)c([N+](=O)[O-])c2)n1 do in these assays?
FLuc SDR no ATP: inconclusive; FLuc SDR ATP: inconclusive; FLuc inh-2: 5µM

Results for COc1cccc(-c2cc(C(=O)NCc3nc(-c4ccccc4)n[nH]3)[nH]n2)c1 ?
hNpr1 antagonist: inactive; FLuc inh-1: 14.1µM; 3T3 cytotox: inconclusive; HEK cytotox: inconclusive; FLuc SDR no ATP: inactive; FLuc SDR ATP: inactive; FLuc inh-2: inconclusive

What do the screens show for `O=C(NC1CCN(c2cc(-c3ccc(F)cc3)[nH]n2)C1)c1cccc(Cl)c1` (centres undefined)?
hNpr1 antagonist: inactive; FLuc inh-1: inactive; 3T3 cytotox: inconclusive; HEK cytotox: inconclusive
